Source: PubChem
Shown are actives, neighbours in structure and some others; about 2.1% of the full set was active somewhere.
COUP-TFII inh: inhibitors of human COUP-TFII (NR2F2); P24468; 0.7% of 370,000 active; HEK293T NGFI-A luciferase reporter, luminescence; inhibition, % at 8.6 µM; AID 686940;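 active = inhibition above a per-plate cutoff, mean inhibition of test wells between control levels plus 3 SD, cut at about 38% in these data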;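 also: cells cotransfected with COUP-TFII expression vector driving the NGFI-A reporter; 0% = median of COUP-TF2 test wells and 100% = reporter-only cells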
Target sequence (P24468 whole entry, looked up): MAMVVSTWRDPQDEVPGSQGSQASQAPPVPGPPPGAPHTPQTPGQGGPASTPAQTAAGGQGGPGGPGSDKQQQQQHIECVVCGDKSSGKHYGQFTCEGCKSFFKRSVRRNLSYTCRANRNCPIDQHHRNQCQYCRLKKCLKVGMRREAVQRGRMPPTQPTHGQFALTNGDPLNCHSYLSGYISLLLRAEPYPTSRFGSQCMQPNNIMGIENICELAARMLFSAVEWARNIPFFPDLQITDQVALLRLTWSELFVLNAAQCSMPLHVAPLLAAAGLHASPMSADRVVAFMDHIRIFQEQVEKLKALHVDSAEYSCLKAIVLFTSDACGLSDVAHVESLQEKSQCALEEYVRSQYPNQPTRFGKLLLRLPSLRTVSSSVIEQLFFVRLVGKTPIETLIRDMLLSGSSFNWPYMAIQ
GalR3 antagonist: human GalR3 antagonism; O60755; inhibition, % at 3 µM; 0.44% of 360,000 active; HEK293 GalR3-CNG cAMP membrane potential fluorescence; galR3 body fused to GalR1 C-terminus; AID 651719;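 active = inhibition above the screen-wide average plus 3 SD, cut at about 13% in these data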;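 also: forskolin and galanin both at EC90 stimulate the cells; cAMP rise reported by CNG channel membrane potential dye signal; 0% = forskolin plus galanin with DMSO and 100% = forskolin alone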
HIV Env fusion: HIV envelope-mediated fusion inhibition. inhibition, % at 12.3 µM. HeLa-JRFL Env/CEM21 cell fusion, luciferase. 1.1% of 360,000 active;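 active = mean replicate inhibition score of at least 50 and every replicate individually at or above 50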;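 also: 0% = plate neutral controls and 100% = maraviroc near 300 nM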
Gli-Sufu block: antagonists of Gli-Sufu signaling | Sufu-KO-LIGHT fibroblasts, Gli luciferase reporter luminescence | inhibition, % at 5 µM | 0.74% of 340,000 active;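 active = inhibition above about 55%, limit read from the data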;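 also: 0% = DMSO-treated cells and 100% = wells with medium but no cells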
aDG glyco act: alpha-DG glycosylation activation; Pro5-aDG cells, alpha-DG glycosylation AlphaScreen (IIH6); 0% Pro5, 100% B10-LARGE cell signal; activation, % at 10 µM; 0.22% of 360,000 active;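 active = activation of at least 8% versus controls, or a plate z-score of at least 8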;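 also: Pro5 are CHO cells carrying HIG-tagged alpha-DG that lacks glycosylation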
GalR3 antag conf: confirmation of human galanin receptor 3 antagonists. shares compounds with GalR3 antagonist. HEK293 GalR3 CNG cAMP biosensor, membrane potential fluorescence; galR3 fused to GalR1 carboxy tail; challenged with forskolin and galanin at EC90. inhibition, % at 3 µM. 59% of 1,600 active. AID 652245;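 active = inhibition above the primary screen's cutoff, the mean inhibition of all screened compounds plus 3 SD, cut at about 13% in these data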;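 also: 0% = forskolin plus galanin and 100% = forskolin alone with DMSO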
CNG parental: counter-screen for GalR3 antagonists: nonspecific agonists in parental HEK-CNG cells; shares compounds with GalR3 antagonist; HEK293-CNG parental cells, cAMP membrane potential fluorescence; normalised: DMSO wells 0%, forskolin wells 100%; 10% of 1,600 active; AID 652268; activation, % at 3 µM; in the data active = activation above about 1.3%
Starred values were filed as active, the others as inactive; · = no result shown; [ ] = another dose, or the depositor's remark.

SMILES	COUP-TFII inh	GalR3 antagonist	HIV Env fusion	Gli-Sufu block	aDG glyco act	GalR3 antag conf	CNG parental
O=C(CN1CCOCC1)NCC[C@@H]1CC[C@@H](NC(=O)c2ccc3c(c2)OCO3)[C@H](CO)O1	·	·	7[16.7 µM]	·	·	·	·
Cc1ccc(N2C(=O)c3cccc4c([N+](=O)[O-])ccc(c34)C2=O)c2cccnc12	3	14*	-204	12	0	17*	0
COc1ncnc2c1ncn2CCCN[C@H](C)c1cccc2ccccc12	-8	-3	·	·	0	·	·
COC(=O)c1ccc(COc2ccccc2/C=N/NC(=O)c2cccnc2)cc1	-18	13*	-45	2	1	5	1
C[C@@H]1CN([C@H](C)CO)C(=O)c2c(c3ccccc3n2C)-c2ccccc2CO[C@H]1CN(C)C(=O)C1CC1	·	·	1[16.7 µM]	·	·	·	·
O=C(CSCCc1ccccn1)Nc1ccc(Br)cn1	-2	-1	-50	-4	0	·	·
COCCNC(=O)c1ccccc1NC(=O)c1ccccc1N(C)S(=O)(=O)c1ccc(C)cc1	9	1	·	4	0	·	·
Cc1cc(NCCO)nc(-n2nc(C)cc2C)n1	7	13*	·	2	0	0	0
C[C@@H]1CCCCO[C@H](CN(C)S(=O)(=O)c2cccs2)[C@@H](C)CN([C@@H](C)CO)C(=O)c2cc(N(C)C)ccc2O1	·	·	-143[16.7 µM]	·	·	·	·
O=S(=O)(NCC1CN(S(=O)(=O)c2c(F)cccc2F)C1)c1ccc2c(c1)OCCO2	31	73*	45	28	1	103*	0
CC1CC(=O)NN=C1c1cccs1 (configuration not stated)	6	7	-1	2	0	·	·
C[C@@H]1CN([C@H](C)CO)C(=O)c2cc(NC(=O)Nc3ccc(F)cc3)ccc2O[C@@H]1CN(C)Cc1ccncc1	·	·	-2[16.7 µM]	·	·	·	·
Cc1nc2sc(C#N)c(N)c2c2c1CCCC2	-7	27*	·	5	0	34*	0
COc1ccc(C(=O)Nc2ccc(N3CCOCC3)cc2)cc1S(=O)(=O)N1CCOCC1	-2	-2	-11	-2	0	·	·
O=C(Nc1ccc(C(F)(F)F)cc1)N[C@@H]1CC[C@@H](CC(=O)N2CCCCC2)O[C@H]1CO	·	·	-7[16.7 µM]	·	·	·	·
Cc1nc(S(=O)(=O)Cc2ccccc2)nc2c1CCC2	-3	5	-16	-15	0	·	·
COc1cc(-c2ccc(=O)[nH]n2)ccc1OC(F)F	-42	16*	-28	-3	0	34*	0
COc1ccc(-c2cc(CNC(=O)CN3CCN(C)CC3)on2)cc1	8	13*	·	1	0	-5	0
C/C=C/c1ccc2c(c1)O[C@@H](CN(C)C(=O)c1ccccc1F)[C@@H](C)CN([C@H](C)CO)S2(=O)=O	·	·	1[16.7 µM]	·	·	·	·
CCN(CC)c1ccc(C2=NNC(=O)CC2C)cc1[N+](=O)[O-] (configuration not stated)	-31	52*	87*	4	-1	65*	0
CO[C@H]1CN(C)C(=O)c2cc(C#N)ccc2OCC[C@@H]2CC[C@@H](OC)[C@H](CN(C)C(=O)[C@@H]1C)O2	·	·	17[16.7 µM]	·	·	·	·
COCC(=O)Nc1ccc2c(c1)[C@H]1C[C@H](CC(=O)NCc3cc(F)ccc3F)O[C@H](CO)[C@H]1O2	·	·	-12[16.7 µM]	·	·	·	·
COc1cccc(C2=NN(C(=O)c3cccs3)C(O)(C(F)(F)F)C2)c1 (configuration not stated)	5	13*	12	-14	0	3	1
